# The supplement of paper PMC8726507
# Tested on: Plasmodium falciparum NF54-HGL (transmission to Anopheles stephensi)
# Assay: percentage of barcode signal found in uninfected mosquitoes (transmission-blocking activity); higher = stronger blocking of transmission to mosquito, active = 80 or more
# Conditions: 10 µM; gametocyte preincubation time 24 h; readout time post-feed 8 days
# Description: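 The mixture was fed to Anopheles stephensi in 96-well plates as blood meals tagged with DNA-barcoded Asaia bacteria. Eight days later, mosquitoes were classed infected or uninfected by luminescence (mean + 5 SD of unfed controls). Barcodes were quantified by Luminex MagPlex-TAG in the pooled uninfected and infected Asaia cultures, background-corrected, and the score is % of barcode signal in uninfected mosquitoes = 100*Iu/(Iu+Ii).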
row,Structure (SMILES),percentage of barcode signal found in uninfected mosquitoes
1,CC1=NN(c2nc3ccccc3s2)C(=O)C1Cc1cccc2ccccc12 (stereo not given),0.165% (inactive)
2,COc1cccn2c(C(=O)N3CCCCC3)c(C(F)(F)F)nc12,27.1% (inactive)
3,CS(=O)(=O)c1cccc(-c2cnc3[nH]cc(-c4ccc(CCC(=O)O)cc4)c3c2)c1,29.9% (inactive)
4,Cc1[nH]c2ccccc2c1C(c1cccs1)N1CCN(C)CC1 (stereo not given),43.7% (inactive)
5,Cc1cc(NC(=O)c2ccc(S(=O)(=O)N(Cc3ccccc3)C(C)C)cc2)no1,35.4% (inactive)

# Same assay, conditions: 20 µM; gametocyte preincubation time 24 h; readout time post-feed 8 days
row,Structure (SMILES),percentage of barcode signal found in uninfected mosquitoes
1,COc1ccc(-c2cnc3cnc(-c4cccc(OC(C)C)c4)cn23)cc1,-0.618% (inactive)
2,CCn1ncc2c(NC3CCOCC3)c(CNC(=O)c3ccnn3C)c(C)nc21,91.2% (active)
3,COc1cccc(NC(=O)c2c(NC(=O)c3cccnc3)sc3c2CCC3)c1,34.2% (inactive)
4,COc1ccc(-c2nn(C(C)C)c3ncnc(N)c23)cc1OC,95.5% (active)
5,CNCCC(Oc1ccc(C(F)(F)F)cc1)c1ccccc1 (stereo not given),27.5% (inactive)
6,CCS(=O)(=O)N(Cc1ccco1)Cc1cc2ccc(C)cc2nc1O,-1.14% (inactive)
7,COc1cc(C2=NCCN2)cc2cc(-c3ccc(C4=NCCN4)cc3)oc12,95.1% (active)
8,COc1ccc2nccc(NC(=O)C3CCN(CCc4ccc(Cl)cc4)CC3)c2n1,5.62% (inactive)
9,Cc1nn(C(=O)Nc2cccc(C(F)(F)F)c2)c(C)c1Sc1ncccn1,2.49% (inactive)
10,O=C(C1CCN(c2nnc(-n3cccc3)s2)CC1)N1CCC(Cc2ccccc2)CC1,28.5% (inactive)
11,CCOc1ccccc1NC(C)C(=O)Nc1cc(C(F)(F)F)ccc1N1CCOCC1 (stereo not given),40.9% (inactive)
12,Cc1ccc2nc(C)c(-c3ccn(Cc4ccccc4)n3)n2c1,71.6% (inactive)
13,N=C(N)Nc1ccc(-c2ccc(-c3ccc(NC(=N)N)cc3Cl)o2)c(Cl)c1,39.3% (inactive)
14,CCN(CC)S(=O)(=O)c1ccc(C(=O)Nc2cc(C)nn2-c2nc(C)c(C)c(=O)[nH]2)cc1,66.7% (inactive)
15,Cc1cc(Cl)c(S(=O)(=O)N2CCCC2)cc1OCC(=O)NC1CCCCC1,1.74% (inactive)
16,Cc1ccc(NC(=O)c2cc(S(=O)(=O)NC(C)(C)C)ccc2C)nc1,20.2% (inactive)
17,c1ccc(Oc2ccc(-c3cc(N4CCOCC4)[nH]n3)cc2)cc1,1.03% (inactive)
18,CO[C@H]1/C=C/O[C@@]2(C)Oc3c(C)c(O)c4c(O)c(/c(=C/NN5CCN(C)CC5)c(O)c4c3C2=O)=N\C(=O)/C(C)=C\C=C/[C@H](C)[C@H](O)[C@@H](C)[C@@H](O)[C@@H](C)[C@H](OC(C)=O)[C@@H]1C,20.2% (inactive)
19,O=C(Nc1nnc(S)s1)c1cc(Br)ccc1Cl,18.9% (inactive)
20,O=C(Nc1ccccc1-c1nc2c(C(=O)O)cccc2o1)c1ccccc1,27.2% (inactive)
